# The list is not random: actives were taken first. Their share in the collection is about 3.2%.
# 12-hLO inh: qHTS Assay for Inhibitors of 12-hLO (12-human lipoxygenase); 150,000 compounds, 0.12% hits; purified 12-hLO, xylenol orange hydroperoxide absorbance; Potency, µM (doses to about 57.1 µM), without a hit: top-dose activity change, negative = inhibition, usual class: inhibitors; AID 1452, 2008; Polyunsaturated fatty acid lipoxygenase ALOX12 (Homo sapiens), P18054; also: potency is read from the fitted curve at half-maximal effect; nearly all actives have a fitted effect of over 55% in size
# Target sequence (P18054 whole entry, looked up): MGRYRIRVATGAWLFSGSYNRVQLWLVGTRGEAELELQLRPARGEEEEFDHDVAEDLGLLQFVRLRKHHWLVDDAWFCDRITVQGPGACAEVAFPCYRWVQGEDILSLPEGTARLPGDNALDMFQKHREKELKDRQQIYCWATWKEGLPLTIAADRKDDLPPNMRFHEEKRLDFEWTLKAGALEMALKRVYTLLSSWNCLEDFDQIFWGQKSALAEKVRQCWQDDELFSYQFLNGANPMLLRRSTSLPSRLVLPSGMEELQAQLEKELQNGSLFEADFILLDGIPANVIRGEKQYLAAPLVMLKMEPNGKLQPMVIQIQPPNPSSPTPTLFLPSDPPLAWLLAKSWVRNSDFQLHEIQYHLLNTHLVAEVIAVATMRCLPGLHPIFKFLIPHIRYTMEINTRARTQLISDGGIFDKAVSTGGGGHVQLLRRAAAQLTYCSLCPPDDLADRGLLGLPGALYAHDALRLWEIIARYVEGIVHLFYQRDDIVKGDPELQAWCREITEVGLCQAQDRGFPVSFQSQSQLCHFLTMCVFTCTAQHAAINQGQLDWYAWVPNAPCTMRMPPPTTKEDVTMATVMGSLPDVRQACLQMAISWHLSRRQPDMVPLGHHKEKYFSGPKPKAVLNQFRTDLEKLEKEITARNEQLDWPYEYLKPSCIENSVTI
#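 Purified human 12hLO (150 nM final) was preincubated with compounds for 15 min at room temperature in 25 mM Hepes pH 7.0, 0.01% Triton X-100, then reacted with 40 uM arachidonic acid for 30 min. Hydroperoxide was detected with ferrous iron/xylenol orange.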
# PNC assembly inh: High Content Assay for Compounds that inhibit the Assembly of the Perinucleolar Compartment; PC3M PTB-GFP, PNC prevalence imaging, 16 h; active compounds read low; activity change (PNC), negative = inhibition, % at 10 µM; 140,000 compounds, 3.1% hits;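 active = readout at or below -70, meaning at least 70% loss of cells showing the perinucleolar compartment, a nuclear body marking cancer cells; inconclusive = readout between -30 and a set limit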;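 also: plate controls were DMSO wells for no effect and camptothecin positive control wells for full effect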
#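 Compounds are pinned in duplicate onto adhered PC3M cells stably expressing GFP-tagged PTB and incubated 16 h at 37 C. Cells are then fixed, nuclei stained with Hoechst, and PNC-positive cells counted.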
# 15-hLO-2 inh: qHTS Assay for Inhibitors of 15-hLO-2 (15-human lipoxygenase 2). Potency, µM (top dose mostly 57.1 µM), without a hit: at the top dose activity change, negative = inhibition, hits mostly inhibitors. Polyunsaturated fatty acid lipoxygenase ALOX15B (Homo sapiens), O15296. purified 15hLO-2, xylenol orange hydroperoxide absorbance. 110,000 compounds, 0.56% hits; also: potency is read from the fitted curve at half-maximal effect; nearly all actives have a fitted effect of over 60% in size
#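 Screening format was qHTS against 50 nM purified 15hLO-2 in Hepes pH 7.5 with detergent. Activity follows hydroperoxide formation from 45 uM arachidonic acid, measured as 573:405 nm absorbance ratio of the ferric-xylenol orange complex.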
# * marks the source's active call; other numbers are inactive results; ? = inconclusive; · = no result shown; [ ] = remark or other dose. Unless noted, calls follow the shape of the dose curve; as a rule, active = well fitted curve in the direction sought with a large enough effect; inconclusive = small, poorly fitted or top-dose-only effect, or another doubt; inactive = no such curve, though single readings can be large; an effect the other way counts as inactive or inconclusive. Unless noted, % is scaled to controls: 0 for no effect and ±100 for the full control effect.
SMILES,12-hLO inh,PNC assembly inh,15-hLO-2 inh
CC1(C)CC(=O)C2=C(C1)NC(=O)CC2c1ccccc1F (stereo unspecified),-1.4%,29.0,-8.4%
Cc1ccccc1C1CC(=O)Oc2ccc(O)cc21 (stereo unspecified),-3.5%[0.00818 µM],·,?
CCC(NC(=O)C1CCC1)c1ccccc1 (stereo unspecified),0.4%,-100.0*,·
CNc1nc(-c2c(C)noc2C)nc2ccccc12,·,·,-1.9%
Cc1ccc(OCc2nnc(NC(=O)c3ccco3)s2)cc1,-1.9%,?,-5.7%
COc1ccc(-c2coc3c(O)c(OC)ccc3c2=O)cc1,-8.8%,·,-8.8%
COC1=C(c2ccccc2)C(=O)c2ccccc2C1=O,-5.4%,20.4,·
Nc1nc2ccc(O)cc2s1,8.9%,33.4,·
CN1CCN(c2ncc3nc(-c4cccc(C#N)c4)c(=O)n(Cc4ccc(F)cc4)c3n2)CC1,·,·,5.8%
COCC(=O)Nc1cc(=O)n(C)c(=O)n1C,1.1%,-83.6*,0.9%
COCCn1c(=O)c(-c2cc(F)cc(F)c2)nc2cnc(Oc3ccccc3)nc21,-4.1%,·,-2.4%
CCc1cccc(C)c1NC(=O)C1CCCO1 (stereo unspecified),3.3%,?,-3.2%
COc1cccc(C2=CC(c3cccc(OC)c3OC)n3nnnc3N2)c1 (stereo unspecified),-5.1%,-86.6*,-11.7%
Cc1ccc(/C=C/C(=O)Nc2cc(=O)n(C)c(=O)n2C)o1,-1.4%,-12.1,·
Cc1cc2ccccc2n1CCNC(=O)COc1ccccc1,-6.6%,-103.4*,-4.2%
Cc1ccc(NC(=O)CCCCCCCCCCC2COCCO2)c(C)c1 (stereo unspecified),-3.1%,-4.1,·
O=C(O)CN(c1ccc(F)cc1)S(=O)(=O)c1ccc2c(c1)OCCO2,3.1%,27.4,3.0%
CS(=O)(=O)Nc1cccc(-c2ccc3ncnc(Nc4ccc(F)cc4)c3c2)c1,-7.1%,·,35.1%
Clc1cccc(Oc2ncccn2)c1,-1.6%,-82.6*,·
Cc1nnc(NC(=O)C(C)Oc2ccc3c(C)cc(=O)oc3c2)s1 (stereo unspecified),7.2%,-106.5*,-4.3%
Brc1ccc(C=Nc2ccc(Nc3ccccc3)cc2)s1,?,-6.6,·
O=S(=O)(c1ccc(-c2nnc(SCc3ccccc3)o2)cc1)N1CCCC1,-4.0%,2.9,-4.2%
Cc1ccc(S(=O)(=O)Oc2ccc(N=Nc3ccc(-c4ccc(N=Nc5c(O)ccc6cc(S(=O)(=O)O)cc(S(=O)(=O)O)c56)c(C)c4)cc3C)cc2)cc1,?,·,3.16µM*
CCN(CC)S(=O)(=O)c1ccc2c(c1)nc(SCC(=O)N1CCOCC1)n2-c1ccccc1OC,-4.8%,?,-4.7%
O=C1NC(c2ccccc2)(C(F)(F)F)C(=O)N1Cc1cccnc1 (stereo unspecified),-0.4%,-84.6*,9.2%
SMILES,12-hLO inh,PNC assembly inh,15-hLO-2 inh
C/C(=N\NC(=O)CC1(C)OCCO1)c1cccs1,0.5%,-88.4*,·
O=C(NCc1ccc(C(F)(F)F)cc1)C12CN(Cc3ccccc3)CC1C(c1cccc([N+](=O)[O-])c1)=NO2 (stereo unspecified),2.0%,18.7,7.6%
Cc1cccc(C)c1OCc1nnc(SCC(=O)Nc2ccccc2F)o1,3.9%,-26.2,·
COc1ccc(Nc2nc(N)nc(CSc3nnc(N)s3)n2)cc1,0.1%,-96.1*,4.3%
O=C(NCc1cccnc1)C1CCCN(S(=O)(=O)c2ccccc2)C1 (stereo unspecified),-3.2%,?,-1.5%
Cc1ccc(C)c(Sc2ccc(NC(=O)CCl)cc2)c1,-3.1%,-12.5,·
O=C(NNC1=NCCC1)c1cccc(S(=O)(=O)N2CCCC2)c1,0.2%,-107.3*,·
Cc1ccc(N=Nc2c(O)ccc3cc(S(=O)(=O)O)ccc23)cc1,-7.7%[11.4 µM],·,-6.2%[11.4 µM]
Cc1nc2nc(SCC(=O)C(C)(C)C)[nH]c2cc1Br,-2.6%,3.6,2.5%
Cc1c(C(=O)OCc2ccccc2)[nH]c2c1C(=O)CC(c1ccco1)C2 (stereo unspecified),-10.2%,-82.0*,-13.1%
C=C1c2c(Cl)ccc(O)c2C(O)=C2C(=O)[C@@]3(O)C(O)=C(C(N)=O)C(=O)[C@@H](N(C)C)[C@@H]3[C@@H](O)[C@H]12,-5.8%[25.6 µM],·,10.2%[25.6 µM]
